Measured values reported in PubChem BioAssay (EPA / NIEHS).
Several values for one entry are separate records, joined by “and”; a condition that tells them apart may be missing. Equal entries are not always repeated. The source holds several records for some structures; these can differ, active in one and inactive in another. Activity calls are given as the source filed them. The calls were made as follows: active = hit-call score of the fitted dose curve at least 0.9, where 1 is the maximum; inactive = score below 0.9.

Read-out: Monocyte Chemoattractant Protein-1 (MCP1), CCL2 (gene 6347)
Assay: BSK_IMphg_MCP1: BioMAP Diversity Plus: IMphg Assay for Monocyte Chemoattractant Protein-1 (MCP1) Biomarker Activity (AID 2284253)
Settings: primary human endothelial cells with macrophages
Protocol: BSK_IMphg is a cell-based, multiplexed-readout assay that uses venular endothelial cells and macrophages, a human vascular primary cell, with measurements taken at 24 hours after chemical dosing in a microplate: 96-well plate.BSK_IMphg_MCP1 is an assay component measured in the BSK_IMphg assay. It measures MCP-1 antibody related to regulation of gene expression using ELISA technology.Data from the assay component BSK_IMphg_MCP1 was analyzed at the endpoint, BSK_IMphg_MCP1, in the positive analysis fitting direction relative to DMSO as the negative control and baseline of activity. Using a type of binding reporter, gain or loss-of-signal activity can be used to understand protein changes. To generalize the intended target to other relatable targets, this assay endpoint is annotated to the 'cytokine' intended target family, where the subfamily is 'chemotactic factor'.
The levels of cell surface (or secreted, indicated by the prefix "s") biomarker endpoints were measured by ELISA. Overt cytotoxicity to cells in confluent adherent cultures (all systems other than the BT system) was assessed by measuring total protein levels using sulforhodamine B (SRB) staining in parallel cultures at the time of biomarker measurements, indicated as SRB endpoints. For proliferation assays for adherent cell types, individual cell types are cultured at sub-confluence and relative cell numbers quantified by SRB staining at time points optimized for each system (48 h: 3C and CASM3C systems; 72 h: BT and HDF3CGF systems; 96 h: SAg system). SRB was performed by staining cells with 0.1% SRB after fixation with 10% TCA and reading wells at 560 nm.Viability and proliferation of PBMC (T cells) was quantified by Alamar Blue reduction for the SAg and BT systems. For PBMC viability (referred to as PBMC Cytotoxicity within the assay endpoint names), cells were plated (75,000/well in a 96-well plate) and then chemical samples added for 1 h before addition of activators, SEB and TSST-1 (20 ng/mL final concentration each). Cells were incubated for 90 h. Then, Alamar Blue (20 uL/well) (Invitrogen, Cat DAL1100) was added for 6 h, and the plates were read with a fluorescence microplate reader at 546/580 nm (excitation/emission). For PBMC proliferation, cells were plated and activated as above but incubated for only 16 h prior to addition of Alamar Blue. Plates were read after 6 h.

Row | Compound | outcome | AC50
1 | FC(F)(F)C(F)(F)C(F)(F)C(F)(F)C(F)(F)CCI | inactive | –
2 | FC1CC(F)(F)C(F)(F)C1(F)F (stereo not given) | inactive | –
3 | FC(F)(F)C(F)(F)C(F)(F)C(F)(F)C(F)(F)C(F)(F)C(F)(F)C(F)(F)F | inactive | –
4 | FC(F)(F)C(F)(F)C(F)(F)C(F)(F)C(F)(F)C(F)(F)C(F)(F)I | inactive | –
5 | O=C(O)C(F)(OC(F)(F)C(F)(OC(F)(F)C(F)(F)C(F)(F)F)C(F)(F)F)C(F)(F)F (stereo not given) | inactive | –
6 | O=S(=O)(OCCOC(F)(F)F)C(F)(F)F | inactive | –
7 | N=C(N)C(F)(F)C(F)(F)C(F)(F)C(F)(F)C(F)(F)C(F)(F)C(F)(F)F | inactive | –
8 | O=P(O)(O)OCCC(F)(F)C(F)(F)C(F)(F)C(F)(F)C(F)(F)C(F)(F)F | inactive | –
9 | C=CC(=O)OCC(F)(F)C(F)(F)C(F)(F)C(F)(F)C(F)(F)C(F)(F)C(F)(F)F | inactive | –
10 | FC(F)(F)C(F)(F)C(F)(F)C(F)(F)C(F)(F)C(F)(F)C(F)(F)C(F)(F)CCS | inactive | –
11 | C=C(C)C(=O)OCC(F)(F)C(F)(F)C(F)(F)F | inactive | –
12 | OCC(F)(F)C(F)(F)C(F)(F)C(F)(F)C(F)(F)C(F)F | inactive | –
13 | O=C(O)C=C(C(F)(F)F)C(F)(F)F | inactive | 42.6 µM (active)
14 | FC(F)(I)C(F)(F)C(F)(F)C(F)(F)I | inactive | –
15 | FC(F)(Br)C(F)(F)C(F)(F)C(F)(F)C(F)(F)C(F)(F)Br | inactive | –
16 | FC(F)(F)C(F)(F)C(F)(F)C(F)(F)C(F)(F)C(F)(F)CCS | inactive | –
17 | O=C(O)C(F)(F)C(F)(F)C(F)F | inactive | –
18 | O=C(O)C(F)(F)C(F)(F)C(F)(F)C(F)(F)C(F)(F)C(F)(F)C(F)(F)C(F)(F)C(F)(F)C(F)(F)C(F)(F)C(F)(F)C(F)(F)F | inactive | –
19 | O=C(O)C(F)(F)C(F)(F)C(F)(F)C(F)(F)C(F)(F)C(F)(F)C(F)(F)C(F)(F)C(F)(F)C(F)F | – | 49.5 µM (active) and 48.9 µM (active)

Row | Compound | outcome | AC50
20 | O=C(O)C(F)(F)C(F)(F)F | inactive | –
21 | FC(F)(F)C(F)(F)CNCC(F)(F)C(F)(F)F | inactive | –
22 | FC(F)(F)C(F)(F)C(F)(F)N(C(F)(F)C(F)(F)C(F)(F)F)C(F)(F)C(F)(F)C(F)(F)F | inactive | –
23 | NC(=O)C(F)(F)C(F)(F)C(F)(F)C(F)(F)F | inactive | –
24 | FC(F)(F)C(F)(F)C(F)(F)C(F)(F)CCI | inactive | –
25 | O=C(Cl)C(F)(F)C(F)(F)C(F)(F)C(F)(F)C(F)(F)C(F)(F)C(F)(F)C(F)(F)F | inactive | 51.4 µM (active)
26 | C=C(C)C(=O)OCC(F)(F)C(F)(F)C(F)(F)C(F)(F)C(F)(F)C(F)(F)C(F)(F)F | inactive | –
27 | C=C(C)C(=O)OCCC(F)(F)C(F)(F)C(F)(F)C(F)(F)C(F)(C(F)(F)F)C(F)(F)F | inactive | –
28 | O=C(CC(=O)C(F)(F)C(F)(F)F)C(F)(F)F | inactive | –
29 | Cc1ccc(S(=O)(=O)OCC(F)(F)C(F)(F)C(F)(F)C(F)(F)C(F)(F)C(F)F)cc1 | inactive | –
30 | O=C(O)C(F)(F)C(F)(F)OC(F)(F)F | inactive | –
31 | C=CC(F)(F)C(F)(F)C(F)(F)C(F)(F)C(F)(F)C(F)(F)C(F)(F)C(F)(F)C=C | inactive | –
32 | O=C(O)C(F)(F)C(F)(F)C(F)(F)C(F)(F)C(F)(F)C(F)(F)C(F)(F)C(F)(F)Cl | – | 48.6 µM (active)
33 | CCCCCCCCC(F)(F)C(F)(F)C(F)(F)C(F)(F)C(F)(F)C(F)(F)F | inactive | –
34 | OCC(F)(F)C(F)(F)C(F)(F)C(F)F | inactive | –
35 | CCO[Si](CCC(F)(F)C(F)(F)C(F)(F)C(F)(F)C(F)(F)C(F)(F)F)(OCC)OCC | inactive | –
36 | O=C(O)C(F)(F)C(F)(F)C(F)(F)F | inactive | –
37 | O=C(O)C(F)(OC(F)(F)C(F)(OC(F)(F)C(F)(OC(F)(F)C(F)(F)C(F)(F)F)C(F)(F)F)C(F)(F)F)C(F)(F)F (stereo not given) | inactive | –
38 | OCCCC(F)(F)C(F)(F)C(F)(F)F | inactive | –
